# Source: PubChem BioAssay
# An excerpt weighted towards active compounds, which were near 1.5% of everything screened.
# Polio RdRp inh: inhibitors of poliovirus RNA polymerase binding and polymerization; % elongation, % (compound at 16.7 µg/mL); 0.66% of 150,000 active; AID 588519; poliovirus polymerase elongation, fluorescence polarization; active compounds read low; P03300; in the data active means % elongation below about 90%
# MenB inh: inhibitors of Mycobacterium tuberculosis MenB enzyme; AID 540299; inhibition, % (concentration not given with the values); MenB enzyme assay, absorbance read-out; 0.43% of 100,000 active; P9WNP5; in the data active means inhibition above about 21%, passing the limit was not always enough
# Target sequence (P9WNP5 whole entry, looked up): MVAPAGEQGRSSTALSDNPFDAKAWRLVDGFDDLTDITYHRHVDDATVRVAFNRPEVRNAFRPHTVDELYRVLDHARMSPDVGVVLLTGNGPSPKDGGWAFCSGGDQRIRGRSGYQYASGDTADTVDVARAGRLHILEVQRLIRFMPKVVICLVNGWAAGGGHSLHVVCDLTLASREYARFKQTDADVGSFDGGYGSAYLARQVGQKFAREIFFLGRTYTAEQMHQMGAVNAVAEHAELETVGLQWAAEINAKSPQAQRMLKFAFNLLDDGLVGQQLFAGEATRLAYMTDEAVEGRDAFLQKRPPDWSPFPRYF
# MbtI inh: inhibitors of Mycobacterium tuberculosis siderophore enzyme MbtI | purified MbtI enzyme, fluorescence intensity read-out | inhibition, % (no concentration beside the values) | 0.89% of 100,000 active | AID 493033; in the data active means inhibition mostly above about 56%, no sharp cut-off; inactive means mostly below about 77%
# Active calls of the source: *; i = inactive; · = no result shown.
SMILES,Polio RdRp inh,MenB inh,MbtI inh
N#Cc1c(N(C(=O)/C=C/c2ccco2)C(=O)/C=C/c2ccco2)oc(-c2ccco2)c1-c1ccco1,89*,-16,4
CCNc1nc(NCC)nc(N(C)N)n1,101,32*,-17
CC(C)C(C)(C#N)NC(=O)c1cccnc1Oc1ccc(Cl)cc1 (stereo not given),104,0,·
CCc1nnc(NC(=O)CSc2nccn2Cc2ccc(F)cc2)s1,106,·,·
COc1ccc(/C=C2\C(=O)Nc3ccccc32)c(OC)c1,108,-132,-10
CN1C(=O)C(=Cc2ccccc2OCc2ccccc2)C(=O)N(C)C1=S,100,-25,77
CC(=O)NNc1nc(Cl)nc(N(C)C)n1,100,12,-10
CC(=O)N1C(C(=O)O)Cc2c([nH]c3ccccc23)C1(C)C (stereo not given),105,-4,·
COc1ccc(S(=O)(=O)Nc2ccc(O)c(Sc3ncn[nH]3)c2)cc1,101,-8,8
O=C(c1cccnc1Nc1ccccc1F)N1CCCCC1,100,39*,8
O=c1[nH]c2ccc(S(=O)(=O)Nc3ccc(O)cc3)cc2[nH]1,104,6,-6
CCN1/C(=N\N)c2cccc3cccc1c23,106,-36,12
CCCCn1c(=O)oc2ccc(C)cc21,·,·,-9
CC1=C(C)C(=O)C(NCc2ccccn2)=CC1=O,66*,-2,8
O=S(=O)(c1ccccc1)n1nc(-c2cccnc2)nc1NCc1cccs1,100,-22,-9
Fc1ccccc1C=Nc1cccc2ccccc12,102,-38,112
O=C1C=C(Nc2ccccc2)C(=O)c2ccccc21,99,-16,7
CCOC(=O)c1sc(NC(=O)c2cc(C(C)C)on2)c(C(=O)OCC)c1C,101,-11,6
CCCSc1ncc(Cl)c(C(=O)Nc2nc(C)c(C(=O)OCC(C)C)s2)n1,104,-18,-16
O=C(N=C=S)c1ccc(Cl)cc1,97,-47,0
C[C@]12CC[C@@H]3c4ccc(O)cc4CC[C@H]3[C@@H]1C[C@@H](O)[C@@H]2O,101,-1,-9
S=C(SCc1ccc(CSC(=S)N2CCOCC2)cc1)N1CCOCC1,100,-6,·
Sc1sccc1C=NC1CCCCC1,98,-206,99*
O=C(Nc1ccc(F)cc1)C(Sc1nnc(C2CC2)o1)c1ccccc1 (stereo not given),96,-4,55*
CN1CC(=O)NC(=O)C1,84*,-4,32
SMILES,Polio RdRp inh,MenB inh,MbtI inh
O=C(O)C1Nc2c(I)cccc2C2C=CCC12 (stereo not given),93,-17,103*
CC1CCCC(C)N1C(=O)c1ccccc1NS(=O)(=O)c1ccc(F)cc1 (stereo not given),101,·,-6
COCC(C)N1CC(C(=O)O)CC1=O (stereo not given),101,-20,2
COc1ccc(/C=C(\C#N)S(=O)(=O)c2ccccc2)cc1CSCc1ccco1,100,-23,30
Cc1ccccc1NC(=O)c1sc2nc3c(cc2c1N)CN(Cc1ccccc1)CC3,107,·,·
COc1cc(CN2CCc3nc(N4CCN(c5ccccn5)CC4)ncc3C2)cc(OC)c1OC,102,·,·
COc1ccc2c(c1)nc(SCC(=O)C(C)(C)C)n2C,98,0,53*
O=C(Cn1c(SCCOc2ccccc2)nc2ccccc21)N1CCOCC1,81*,·,·
COC(=O)c1cn(CC(=O)NC2CCCCCC2)c2ccccc12,100,31*,-1
CCOc1ccc(CCNC(=O)c2cnc3c(-c4ccc(F)cc4)c(C)nn3c2C)cc1,105,·,·
NC(=O)c1ccc(NC(=O)COC(=O)Cc2ccc(-c3ccccc3)cc2)cc1,101,·,-15
O=C(NCCc1ccccc1)C1CCN(Cc2cc3ccccc3n2Cc2cccc(Cl)c2)CC1,106,·,·
O=C1OC(Nc2cccc(C(F)(F)F)c2)c2ccccc21 (stereo not given),105,-21,7
Cn1c(SCC(=O)c2ccc(F)cc2)nnc1-c1ccccc1Br,102,·,·
CCOC(=O)CSc1nn(C)c(=S)s1,·,·,25
CCOC(=O)CCSc1n[nH]c(=S)s1,103,-22,85*
CCc1ccc(S(=O)(=O)/N=C2/C=C(Nc3ccccc3)C(=O)c3ccccc32)cc1,98,-23,-1
CC(=O)n1c(=S)[nH]c2ccccc21,99,9,101*
O=C(N=C=S)c1ccc2ccccc2c1,75*,-67,i
O=Nc1c(O)[nH]c2cc3c(cc12)OCCO3,86*,-12,11
CCC(=O)NC(c1c(C)[nH]n(-c2ccccc2)c1=O)(C(F)(F)F)C(F)(F)F,107,0,·
Cc1cc(F)c(F)c(C(=O)N2CCCCCC2)c1Cl,103,34*,2
O=C(O)c1cn(-c2ccccc2)nc1/C(=N\O)c1ccccc1,100,10,-7
CC(C)CN(CC(C)C)S(=O)(=O)c1ccc(N)cc1,97,-12,-4
CCn1c(SCC(=O)Nc2ccc(C)c(C)c2)nnc1-c1nonc1NC(C)=O,113,·,·
SMILES,Polio RdRp inh,MenB inh,MbtI inh
CN(C)Cc1cc(C=NC2CCCCC2)c(S)s1,109,-3,·
Cn1ccnc1P(=O)(O)c1ccccc1,88*,-2,6
NC1(N)OC(CN2C(=O)c3ccccc3C2=O)CS1 (stereo not given),101,6,-5
c1ccc(OCCn2c3ccccc3c3nc4ccccc4nc32)cc1,102,0,-9
CC(C)Nc1nn(CN2CCN(C(=O)c3ccccc3)CC2)c(=S)s1,91,-3,77*
COC(=O)Cc1nc(-c2ccccc2)cs1,86*,6,10
CCOC(=O)C1CCN(Cn2nc(Nc3ccc(CC)cc3)sc2=S)CC1,105,-10,81
CCCN1C(=O)/C(=C/c2ccc(C)o2)NC1=S,101,-74,63*
CCOC(=O)c1c(NC(=O)c2cc(C(C)C)on2)sc(C(C)=O)c1C,98,·,·
CNC(=S)NNc1ncc(C(F)(F)F)cc1Cl,101,-4,24
CCN(CC)C(=O)CN1CCN(c2cccc(Cl)c2)CC1,102,33*,0
O=S(=O)(Nc1ccc(Cl)cc1)c1ccc2oc(=S)[nH]c2c1,91,-48,90*
N#CCc1nc(-c2cccc(Cl)c2)n[nH]1,101,12,74*
Cc1cc2c3c(c1)c(-c1ccccc1)c(C)n3CCC2,99,-7,103
CCOCCCN=C1NC(C)(C)CS1,100,-24,-23
CCc1c(C)sc(NC(=O)CCCC(=O)O)c1C(N)=O,81*,-2,·
Cc1cc2c(cc1S(=O)(=O)NCCN1CCN(c3ccccc3F)CC1)OCC(=O)N2,103,10,8
Cc1ccc(CCNC(=O)c2cnc3c(-c4ccc(F)cc4)c(C)nn3c2C)cc1,76*,·,·
Cc1nc(C(F)(F)F)ccc1C(=O)NCC1CC1,100,-1,-7
O=C(Nc1ccc(N2CCOCC2)c2nonc12)c1cc2ccccc2oc1=O,99,6,-7
C/C(O)=C\c1sc2ccccc2[n+]1C,100,21,7
COc1ccc(/C=C/C(O)=C2/C(=O)NC34CCCCC3C2c2ccccc2O4)c(OC)c1OC (stereo not given),101,-37,-21
O=C(O)CCN1Cc2ccccc2C1=O,96,7,·
Cc1ccc2c(c1)c(N=NC(N)=S)c(O)n2CO,100,-39,15
